Most compounds without a hit are left out; they make up all but 6.7% or so of the library.
C diff growth: inhibitors of Clostridium difficile growth. Clostridium difficile clinical isolate growth, OD600, 24 h; stronger effect = lower value. growth activity, negative = inhibition, % at 16 µg/mL (by protocol). 86,000 compounds, 0.25% hits. AID 1259249;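 active = mean growth activity at or below -80% and every replicate also at or below -80%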;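 also: 0% = DMSO wells and -100% = levofloxacin 16 µg/mL wells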
T cruzi growth: inhibitors of T. cruzi proliferation; inhibition, % at 8.34 µM; 77,000 compounds, 5.9% hits; AID 624255; T. cruzi beta-gal in NIH3T3, GalScreen luminescence, 90 h;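 active = mean inhibition above about 93%, with at least 55% of replicates each passing it, limit read from the data, passing the limit was not always enough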
Pf Dd2 inh: P. falciparum Dd2 growth inhibition | SYBR Green, 72 h; stronger effect = lower value | activity change, % at 10 µM | 94,000 compounds, 2.3% hits | AID 1159554; in the data active = activity change below about -80%
An asterisk follows results filed as active; . = no result given; ! = not confirmed by another sample.

SMILES	C diff growth	T cruzi growth	Pf Dd2 inh
COc1ccc(S(=O)(=O)Nc2ccc3c(c2)C(=O)N([C@@H](C)CO)C[C@H](C)[C@H](CN(C)C(=O)c2ccccc2)OCCCC[C@@H](C)O3)cc1	9	-2	-39
COc1ccc(S(=O)(=O)Nc2ccc3c(c2)C(=O)N([C@@H](C)CO)C[C@H](C)[C@@H](CN(C)S(=O)(=O)c2ccc(C)cc2)OCCCC[C@H](C)O3)cc1	.	.	-83*
C[C@H]1CN([C@@H](C)CO)C(=O)c2cccc(NC(=O)c3ccc(-c4nccs4)cc3)c2O[C@@H]1CN(C)Cc1ccc(C(=O)Nc2ccccc2N)cc1	8	104*	-90*
Cc1noc(C)c1S(=O)(=O)N(C)C[C@H]1OCCCC[C@H](C)Oc2ccc(NC(=O)Nc3ccc(C(F)(F)F)cc3)cc2C(=O)N([C@@H](C)CO)C[C@@H]1C	4	89*	-83*
COc1ccc2c3c([nH]c2c1)[C@H](CO)N(C(=O)CN(C)C)CC31CCN(Cc2ccccc2)CC1	3	.	-82*
COc1ccccc1CN1[C@@H]2CN(C(=O)C3CCC3)c3ccccc3[C@@H]2[C@@H]1CO	-7	19	-4
CCC(=O)N1CC[C@@H]2[C@@H](CO)Nc3ccc(C#Cc4ccccc4)cc3[C@@H]21	9	76	2
COc1cccc(S(=O)(=O)Nc2ccc3c(c2)[C@@H]2C[C@H](CC(=O)N[C@@H](C)c4ccccc4)O[C@@H](CO)[C@@H]2O3)c1	-12	.	-9
C[C@H]1CN([C@@H](C)CO)C(=O)c2cccc(N(C)C)c2O[C@@H]1CN(C)Cc1ccc(Oc2ccccc2)cc1	8	44	-30
O=C(C1CCC1)N1C[C@@H]2N[C@H](C1)C2c1ccc(-c2cccc(F)c2)cc1 (stereo partly specified)	35	.	-65
Cc1ccc(S(=O)(=O)N(C)C[C@@H]2OCCCC[C@@H](C)Oc3ccc(NC(=O)Nc4ccc(F)cc4)cc3C(=O)N([C@H](C)CO)C[C@@H]2C)cc1	.	.	-84*
COc1ccc2c3c([nH]c2c1)[C@H](CO)N(Cc1cc(F)ccc1F)CC31CCN(C(C)=O)CC1	6	.	-90*
CC(C)C(=O)Nc1ccc2c(c1)C(=O)N(C)[C@H]1CC[C@H](CC(=O)NCCc3ccccc3)O[C@H]1CO2	-1	13	5
C/C=C/c1ccc([C@H]2[C@@H](CO)N(CCC)[C@@H]2CN(CC)C(=O)c2ccccn2)cc1	-1	.	-18
CO[C@H](CN(C)S(=O)(=O)c1ccc(Cl)cc1)[C@H](C)CN(Cc1ccccc1Cl)[C@@H](C)CO	.	77	-25
CNC[C@@H]1Oc2c(NS(=O)(=O)c3cccs3)cccc2C(=O)N([C@@H](C)CO)C[C@@H]1C	1	2	30
C[C@@H]1CN([C@@H](C)CO)C(=O)c2cccc(NC(=O)Nc3ccc(C(F)(F)F)cc3)c2O[C@H]1CN(C)C(=O)Nc1cccc2ccccc12	12	88	-88*
COc1cc(CN2[C@@H]3CNC[C@H]2C3c2ccc(/C=C/c3ccccc3)cc2)cc(OC)c1 (stereo partly specified)	-93*!	.	-33
COc1ccc(-c2ccc3c(c2)O[C@H](CN(C)C(C)=O)[C@@H](C)CN([C@H](C)CO)S3(=O)=O)cc1	-11	53	14
C[C@H](O)C#Cc1cnc2c(c1)C(=O)N([C@H](C)CO)C[C@H](C)[C@@H](CN(C)C(=O)c1ccncc1)O2	5	-5	31
COc1cccc(CN2[C@@H]3CNC[C@H]2C3c2ccc(/C=C/c3ccccc3)cc2)c1 (stereo partly specified)	39	.	-48
N#C[C@@H]1[C@H](c2ccccc2-c2ccc(F)cc2)[C@H](CO)N1C(=O)NC1CCCC1	-6	.	-92*
COc1cc2c(cc1OC)CN(C(=O)[C@H]1[C@@H]3C(=O)O[C@@H](c4ccccc4)[C@@H](c4ccccc4)N3[C@@H](c3ccc(O)cc3)[C@]13C(=O)Nc1ccccc13)CC2	4	.	.
C[C@@H]1CN([C@H](C)CO)C(=O)c2cc(C3=CCCCC3)cnc2O[C@H]1CN(C)Cc1cccnc1	0	1	2
CCCC#Cc1ccc([C@H]2[C@H]3CN(S(=O)(=O)c4ccccc4C)CCCCN3[C@H]2CO)cc1	18	65	-8
SMILES	C diff growth	T cruzi growth	Pf Dd2 inh
CCC(=O)N1CC2(C1)CN(Cc1cc(F)ccc1F)[C@H](CO)c1[nH]c3cc(OC)ccc3c12	3	.	-90*
C/C=C/c1cnc2c(c1)C(=O)N([C@@H](C)CO)C[C@@H](C)[C@@H](CN(C)C(=O)Nc1ccccc1F)O2	1	55	22
N#C[C@H]1[C@H](c2ccc(C#CCC3CCCC3)cc2)[C@H](CO)N1C(=O)c1ccccn1	-7	104*	-24
CO[C@@H]1CN(C)C(=O)c2ccc(NC(=O)C3CC3)cc2OC[C@H](C)N(Cc2cncnc2)C[C@H]1C	.	-22	.
CS(=O)(=O)Nc1ccc2c(c1)[C@@H]1C[C@H](CC(=O)NCc3ccncc3)O[C@H](CO)[C@@H]1O2	0	79	11
COc1ccc2c3c(n(C)c2c1)[C@@H](CO)N(C(=O)C1CCCC1)CC31CN(C(=O)Nc2cccc(F)c2)C1	9	.	-88*
OC[C@@H]1[C@@H](c2ccc(-c3ccc(F)cc3)cc2)[C@H]2CN(Cc3ccncc3)CCCCN12	0	77	-48
C[C@@H]1CN([C@H](C)CO)C(=O)c2cc(NC(=O)Cc3cn(C)c4ccccc34)ccc2O[C@@H]1CN(C)CC1CC1	0	27	0
COc1ccc2c3c(n(C)c2c1)[C@H](CO)N(Cc1ccccc1F)CC31CN(CC2CC2)C1	.	.	23
CCNC(=O)C[C@H]1CC[C@H]2[C@H](COc3ccc(NC(=O)c4cccc(C(F)(F)F)c4)cc3C(=O)N2C)O1	17	17	5
CCS(=O)(=O)Nc1ccc2c(c1)C(=O)N(C)[C@@H]1CC[C@@H](CC(=O)N[C@H]3CCN(Cc4ccccc4)C3)O[C@@H]1CO2	.	-17	.
O=C(C1CCC1)N1CCCCN2[C@H](CO)[C@H](c3ccc(C#CC4CCCC4)cc3)[C@@H]2C1	-9	72	-6
COc1ccc(CN(C)C[C@H]2Oc3ccc(NS(=O)(=O)c4c(C)noc4C)cc3CC(=O)N([C@@H](C)CO)C[C@H]2C)cc1	19	20	3
COc1cccc(CN2C[C@@H]3N[C@H](C2)C3c2ccc(-c3ccccc3OC)cc2)c1 (stereo partly specified)	-97*!	.	-28
C/C=C/c1ccc2c(c1)O[C@H](CN(C)C(=O)c1ccc3c(c1)OCO3)[C@H](C)CN([C@@H](C)CO)S2(=O)=O	-4	77	-9
